# Source: PubChem BioAssay (NCATS)
# Records with an inconclusive call do not appear. Where a call stands in place of a potency, no number is given. The source made the active and inactive calls. Unless noted, calls come from the whole dose curve; as a rule, active = well fitted curve in the direction sought with a large enough effect; inconclusive = small, poorly fitted or top-dose-only effect, or another doubt; inactive = no such curve, though single readings can be large; an effect the other way counts as inactive or inconclusive.
# Assays:
# [1] = molecular target: Lysosomal acid glucosylceramidase (Homo sapiens) (UniProt P04062); assay: Glucocerebrosidase-p2 (AID 348; in the data active = potency below about 10 µM; note: potency is the fitted concentration of half-maximal effect); details: purified GBA, blue fluorogenic substrate, 40 min
# Summary of the method: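 Compounds titrated from 0.6 nM upwards against 0.2 nM enzyme in pH 5.9 citric acid/KH2PO4, taurocholate, tween-20; blue fluorogenic substrate 80 uM, 40 min room temperature, stopped and read Ex 365/Em 440 for AC50.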
# [2] = AP1 Signaling Pathway (AID 357; active = well fitted curve in either direction with a large enough effect, not every such curve was filed as active;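 note: ME-180 reporter cells stimulated with EGF at its EC50 level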); details: ME-180 (cervical carcinoma) AP-1-bla reporter, EGF-induced, beta-lactamase ratio, 5 h; at 7.69 µM (top of the series) unless noted
# Summary of the method: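 A ratiometric CCF4 readout (405 nm excitation; 460 and 530 nm emission) quantified AP-1-driven beta-lactamase in ME-180 cells after 5 h with compound and EC50 EGF; AC50 values were derived for activators and inhibitors.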
# [3] = molecular target: Cytochrome P450 1A2 (Homo sapiens) (UniProt P05177); assay: p450-cyp1a2 (AID 410; calls by dose curve; note: potency is the fitted concentration of half-maximal effect)
# Summary of the method: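 Human CYP1A2 (20nM) demethylated Luciferin-ME at its Km (100uM) in 100mM KPO4. After 10 min compound preincubation, NADPH regeneration ran the reaction 60 min at room temperature. Luciferin was read by luminescence, normalized to 57 uM furafylline.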
# [4] = NFAT Signaling Pathway (AID 444; active = well fitted curve in either direction with a large enough effect, not every such curve was filed as active;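 note: carbachol stimulus at about its EC50 of 1 µM final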); details: Jurkat NFAT-bla M1, carbachol, beta-lactamase ratio, 5 h; at 7.69 µM (top of the series) unless noted
# Summary of the method: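 Jurkat cells carrying an NFAT-driven β-lactamase reporter and co-transfected muscarinic M1 receptor were treated with compound plus carbachol (1 uM final, an EC50 level) for 5 h at 37 °C. CCF4 loading followed for 1 h at RT; 460/530 nm ratio gave %activity.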
# [5] = molecular target: Glucocorticoid receptor (Homo sapiens) (UniProt P04150); assay: GR-GFP Redistribution (AID 450;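 active = compounds whose dose series gives a full or clear partial fitted curve of increased nuclear translocation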; note: potency is the fitted concentration of half-maximal effect); details: U2OS GR-GFP nuclear translocation, laser cytometry, 2 h
# [6] = molecular target: Glucocorticoid receptor (Homo sapiens) (UniProt P04150); assay: GR-EFC Redistribution (AID 451; calls by dose curve; note: potency is the fitted concentration of half-maximal effect); details: CHO-K1 GR-EFC translocation, beta-gal luminescence, 2 h
# Summary of the method: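 CHO-K1 cells stably expressing nuclear-localized β-gal enzyme acceptor and GR fused C-terminally to the enzyme donor fragment; ligand-driven nuclear translocation restores β-gal by complementation. Compounds titrated up to 46 uM final, 2 h at 37 °C; luminescence read.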
# [7] = molecular target: Mitogen-activated protein kinase 10 (Mus musculus) (UniProt Q61831); assay: JNK3 AlphaScreen Assay (AID 530; active = well fitted curve in either direction with a large enough effect, not every such curve was filed as active;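 note: kinase came from lysate of stimulated human HepG2 cells; signal reports phosphorylation of biotinylated GST-cJun 1-79 at Ser73 with 10 µM ATP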)
# Summary of the method: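 JNK3 came from HepG2 lysates pre-activated with IL-1beta and TNF-alpha and phosphorylated biotinylated GST-cJun (1-79) at 10 uM ATP, pH 7.6, room temperature. Compounds were titrated. AlphaScreen signal used anti-phospho-cJun (Ser73) antibody.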
# [8] = molecular target: Cytochrome P450 3A4 (Homo sapiens) (UniProt P08684); assay: qHTS Assay for Activators of Cytochrome P450 3A4 (AID 885); note: nearly all actives have a fitted effect of over 65% in size
# Summary of the method: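 Signal was normalized against complete inhibition by 57 uM ketoconazole. The reaction used 20nM CYP3A4 with 25uM Luciferin-PPXE, 10-min compound preincubation and a 60-min NADPH-supported step at RT.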
# [9] = molecular target: Dual specificity protein kinase CLK4 (Homo sapiens) (UniProt Q9HAZ1); assay: qHTS Assay for Inhibitors of CDC-like Kinase 4 (Kinase-Glo Assay) (AID 1770); note: potency is the fitted concentration of half-maximal effect; nearly all actives have a fitted effect of over 65% in size
# Summary of the method: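 Clk4 25 nM, RS peptide 100 uM, ATP 1 uM, pH 7.5 Tris, 10 mM MgCl2, 2.5 mM DTT; 4.5 h RT; ATP depletion read by Kinase-Glo luminescence.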
# [10] = molecular target: Dual specificity protein kinase CLK4 (Homo sapiens) (UniProt Q9HAZ1); assay: qHTS Assay for Inhibitors of CDC-like Kinase 4 (ADP-Glo Assay) (AID 1771); note: potency is the fitted concentration of half-maximal effect; nearly all actives have a fitted effect of over 70% in size
# Summary of the method: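 Clk4 (25 nM) was incubated 1 hr at room temperature with 100 uM RS repeat peptide and 1 uM ATP in buffer with 2 mM MgCl2, 0.5 mM EGTA, 2.5 mM DTT. ADP formed was quantified by ADP-Glo luminescence.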
# [11] = molecular target: Dual specificity protein kinase CLK4 (Homo sapiens) (UniProt Q9HAZ1); assay: qHTS Assay for Inhibitors of CDC-like Kinase 4 (ADP-FP Assay) (AID 1795); note: potency is the fitted concentration of half-maximal effect; nearly all actives have a fitted effect of over 60% in size
# Summary of the method: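 Kinase activity was followed as ADP output, converted from fluorescence polarization with a calibration curve. Reactions ran one hour at low ATP (1 uM) with RS peptide substrate.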
# [12] = molecular target: Ubiquitin carboxyl-terminal hydrolase 1 (Homo sapiens) (UniProt O94782); assay: Inhibitors of USP1/UAF1: Pilot qHTS (AID 504865);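 note: rhodamine fluorescence freed from ubiquitin-rhodamine substrate followed over time; top concentration of the series differs between compounds; nearly all actives have a fitted effect of over 35% in size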
# Summary of the method: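 Enzyme-free wells gave the negative control, while test wells held 1nM USP1/UAF1 preincubated with compound for 15 min at room temperature. Ub-Rho at 150nM final started the reaction, and fluorescence at 480/540 nm was recorded kinetically.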
# [13] = molecular target: Calcium and integrin-binding protein 1 (Homo sapiens) (UniProt Q99828); assay: Primary qHTS for Identification of Calcium Integrin Binding Protein 1 (CIB1) Competitor (AID 1508620);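 note: GST tagged CIB1 binding a fluorescein labelled alphaIIb integrin peptide tracer; top concentration of the series differs between compounds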
# Summary of the method: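 Fluorescence polarization competition: CIB1-GST (1 uM final) preincubated with compound 15 min at room temperature, then FITC-labeled alphaIIb peptide (100 nM final) added for another 15 min. Polarization read at Ex 480/Em 540.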
# [14] = Primary qHTS for small molecule stabilizers of the endoplasmic reticulum resident proteome: Secreted ER Calcium Modulated Protein (SERCaMP) assay (AID 1508630)
# Summary of the method: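 GLuc-SERCaMP-expressing SH-SY5Y cells, pretreated 16 h with compound, are challenged with thapsigargin to empty ER calcium stores; after 4 h, coelenterazine is added directly to the medium and luminescence is imaged.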
# [15] = molecular target: Rap guanine nucleotide exchange factor 3 (Homo sapiens) (UniProt O95398); assay: Confirmatory qHTS for antagonist of cAMP-regulated guanine nucleotide exchange factor 3 (EPAC1) (AID 1645880); note: nearly all actives have a fitted effect of over 55% in size
# Summary of the method: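 Nucleotide exchange uses 100 nM EPAC1, 250 nM RAP1B-BODIPY-GDP and 50 uM GDP, with compounds in a concentration-titration series. After 5 min at room temperature, fluorescence (480 nm ex/540 nm em) is read every 5 min for 30 min. Data are normalized to control ATA and DMSO.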
# [16] = molecular target: Rap guanine nucleotide exchange factor 3 (Homo sapiens) (UniProt O95398); assay: Confirmatory qHTS for agonist of cAMP-regulated guanine nucleotide exchange factor 3 (EPAC1) (AID 1645881);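 note: EPAC1 catalysed release of BODIPY-GDP from Rap1B seen as fluorescence loss; nearly all actives have a fitted effect of over 75% in size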
# [17] = molecular target: Rap guanine nucleotide exchange factor 4 (Homo sapiens) (UniProt Q8WZA2); assay: Confirmatory qHTS for agonist of cAMP-regulated guanine nucleotide exchange factor 4 (EPAC2) (AID 1645884);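 note: nucleotide exchange releases bodipy-GDP from Rap1 and this lowers its fluorescence; nearly all actives have a fitted effect of over 65% in size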
# [18] = molecular target: Rap guanine nucleotide exchange factor 4 (Homo sapiens) (UniProt Q8WZA2); assay: Confirmatory qHTS for antagonist of cAMP-regulated guanine nucleotide exchange factor 4 (EPAC2) (AID 1645885); note: nearly all actives have a fitted effect of over 25% in size; note: potency is the fitted concentration of half-maximal effect
# [19] = Primary qHTS for inhibitors of nuclear receptor binding SET domain protein 2 (NSD2) in an isogenic RCH-ACV NSD2 p.E1099K mutant (9B) (AID 1645876); note: potency is the fitted concentration of half-maximal effect; nearly all actives have a fitted effect of over 70% in size
# [20] = Primary qHTS for inhibitors of nuclear receptor binding SET domain protein 2 (NSD2) in an RCH-ACV wild type WT cells (2C) (AID 1645877); note: potency is the fitted concentration of half-maximal effect; nearly all actives have a fitted effect of over 70% in size
# [21] = molecular target: Catechol O-methyltransferase (Homo sapiens) (UniProt P21964); assay: Confirmatory Screen for Target Class Profiling of Small Molecule Inhibitors of Methyltransferases (AID 1745852; calls by dose curve; note: potency is the fitted concentration of half-maximal effect); details: MTase-Glo luminescence, SAH detection, recombinant enzyme; measured here: COMT max response; stronger effect = lower value
# [22] = molecular target: Guanidinoacetate N-methyltransferase (Homo sapiens) (UniProt Q14353); assay: as above; details: MTase-Glo luminescence, SAH detection, recombinant enzyme; activity change, negative = inhibition: at 57.3 µM (top of the series)
# [23] = molecular target: Nicotinamide N-methyltransferase (Homo sapiens) (UniProt P40261); assay: as above; details: MTase-Glo luminescence, SAH detection, recombinant enzyme; measured here: NNMT max response; stronger effect = lower value
# [24] = molecular target: Phenylethanolamine N-methyltransferase (Homo sapiens) (UniProt P11086); assay: as above; details: MTase-Glo luminescence, SAH detection, recombinant enzyme; measured here: PNMT max response; stronger effect = lower value
# [25] = molecular target: Glutathione peroxidase 1 (Homo sapiens) (UniProt P07203); assay: Primary qHTS Assay for Inhibitors of Recombinant Selenoprotein Glutathione Peroxidase 1 (GPX1) (AID 1845191); note: nearly all actives have a fitted effect of over 65% in size
# Summary of the method: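 Recombinant GPX1 (10 nM final) was preincubated with compound for 30 min at room temperature, then reacted with 1 mM GSH, 0.5 mM CHP, 0.5 mM NADPH and 100 nM glutathione reductase; NADPH fluorescence (340/450 nm) was read at 0 and 15 min.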
# [26] = molecular target: Rap guanine nucleotide exchange factor 3 (Homo sapiens) (UniProt O95398); assay: Counterscreen qHTS for antagonist of cAMP-regulated guanine nucleotide exchange factor 3 (EPAC1) (AID 1645888);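 note: fluorescence loss as bound BODIPY-GDP is released from Rap1B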
# Summary of the method: (§1)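 Measured: fluorescence of BODIPY-GDP bound to Rap1B, which falls as exchange proceeds. Conditions include 50 uM competing GDP, 5 and 30 min reads, and a later cAMP challenge for antagonist detection.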
# [27] = molecular target: Rap guanine nucleotide exchange factor 3 (Homo sapiens) (UniProt O95398); assay: Counterscreen qHTS for agonist of cAMP-regulated guanine nucleotide exchange factor 3 (EPAC1) (AID 1645889); note: nearly all actives have a fitted effect of over 40% in size
# Summary of the method: as §1
# [28] = qHTS for Inhibitors of Ubiquitin-specific Protease USP2a Using CHOP2 as the Reporter: K633 Counterscreen (AID 652168)
# Summary of the method: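 Cell-free interference counterscreen without USP2a: compounds pinned into enzyme-free buffer (20 mM Tris pH 8, 2 mM beta-mercaptoethanol, 0.05% Chaps), then DiUb K48-4IQF substrate added (100 nM stock); fluorescence read kinetically, Ex 525/Em 598.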
# [29] = qHTS for Inhibitors of Ubiquitin-specific Protease USP2a Using CHOP2 as the Reporter: Cytotox Assay (AID 652170); note: nearly all actives have a fitted effect of over 70% in size
# Summary of the method: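 HCT116 human colon cancer cells, 600 per well in DMEM with 10% FBS, exposed to compounds for 72 hr at 37 deg C. ATP measured by CellTiter-Glo luminescence, normalized to DMSO cells and no-cell background.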
# [30] = molecular target: Ubiquitin carboxyl-terminal hydrolase 2 (Homo sapiens) (UniProt O75604); assay: qHTS for Inhibitors of Ubiquitin-specific Protease USP2a Using CHOP2 as the Reporter: K484 Substrate (AID 652173)
# Summary of the method: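 USP2 (dispensed at 5 nM) was pinned with compounds, then DiUb K48 internally quenched fluorescent substrate (dispensed at 100 nM) was added. The buffer was 20 mM Tris pH 8, 2 mM beta-mercaptoethanol and 0.05% CHAPS. Cleavage was read kinetically as rising fluorescence, Ex 525/Em 598.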
# Sequence of Rap guanine nucleotide exchange factor 4 (Homo sapiens) (Q8WZA2 whole entry, looked up, the tested form may be a part): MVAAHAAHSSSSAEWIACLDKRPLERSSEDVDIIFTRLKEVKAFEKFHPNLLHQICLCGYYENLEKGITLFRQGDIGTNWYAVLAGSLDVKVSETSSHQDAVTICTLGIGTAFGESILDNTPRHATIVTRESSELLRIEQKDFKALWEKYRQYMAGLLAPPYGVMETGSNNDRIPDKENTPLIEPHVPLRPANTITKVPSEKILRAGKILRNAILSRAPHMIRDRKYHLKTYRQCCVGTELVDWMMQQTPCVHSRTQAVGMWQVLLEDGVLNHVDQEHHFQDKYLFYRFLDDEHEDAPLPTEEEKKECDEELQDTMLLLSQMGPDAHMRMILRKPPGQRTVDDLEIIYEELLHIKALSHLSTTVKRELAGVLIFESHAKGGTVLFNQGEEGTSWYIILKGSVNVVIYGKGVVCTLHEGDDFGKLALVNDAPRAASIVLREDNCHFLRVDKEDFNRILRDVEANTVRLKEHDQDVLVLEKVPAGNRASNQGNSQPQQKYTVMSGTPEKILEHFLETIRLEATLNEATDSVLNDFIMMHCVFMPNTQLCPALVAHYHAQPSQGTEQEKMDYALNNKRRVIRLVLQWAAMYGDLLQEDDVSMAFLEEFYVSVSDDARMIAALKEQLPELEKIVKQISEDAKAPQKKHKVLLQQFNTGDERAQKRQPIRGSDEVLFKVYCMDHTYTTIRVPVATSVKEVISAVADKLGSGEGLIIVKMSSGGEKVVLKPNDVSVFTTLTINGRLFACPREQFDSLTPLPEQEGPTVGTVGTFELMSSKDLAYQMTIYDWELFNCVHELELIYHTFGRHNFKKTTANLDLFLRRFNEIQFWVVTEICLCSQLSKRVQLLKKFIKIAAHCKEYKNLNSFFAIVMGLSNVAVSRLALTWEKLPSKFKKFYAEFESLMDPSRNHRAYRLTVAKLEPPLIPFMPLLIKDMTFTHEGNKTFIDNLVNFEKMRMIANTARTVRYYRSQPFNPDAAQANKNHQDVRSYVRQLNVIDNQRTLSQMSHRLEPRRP
# Sequence of Glutathione peroxidase 1 (Homo sapiens) (P07203 whole entry, looked up): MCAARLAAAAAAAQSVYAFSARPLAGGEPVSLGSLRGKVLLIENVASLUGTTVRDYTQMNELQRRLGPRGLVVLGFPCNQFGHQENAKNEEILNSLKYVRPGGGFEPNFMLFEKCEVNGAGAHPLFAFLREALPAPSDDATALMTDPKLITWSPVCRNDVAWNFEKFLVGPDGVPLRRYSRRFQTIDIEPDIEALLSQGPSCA
# Sequence of Calcium and integrin-binding protein 1 (Homo sapiens) (Q99828 whole entry, looked up): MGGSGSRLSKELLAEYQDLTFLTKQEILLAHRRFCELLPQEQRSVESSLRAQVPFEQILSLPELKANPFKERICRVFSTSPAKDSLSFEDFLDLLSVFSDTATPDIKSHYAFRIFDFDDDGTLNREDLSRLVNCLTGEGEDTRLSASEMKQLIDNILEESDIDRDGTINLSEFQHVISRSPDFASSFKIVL
# Sequence of Rap guanine nucleotide exchange factor 3 (Homo sapiens) (O95398 whole entry, looked up): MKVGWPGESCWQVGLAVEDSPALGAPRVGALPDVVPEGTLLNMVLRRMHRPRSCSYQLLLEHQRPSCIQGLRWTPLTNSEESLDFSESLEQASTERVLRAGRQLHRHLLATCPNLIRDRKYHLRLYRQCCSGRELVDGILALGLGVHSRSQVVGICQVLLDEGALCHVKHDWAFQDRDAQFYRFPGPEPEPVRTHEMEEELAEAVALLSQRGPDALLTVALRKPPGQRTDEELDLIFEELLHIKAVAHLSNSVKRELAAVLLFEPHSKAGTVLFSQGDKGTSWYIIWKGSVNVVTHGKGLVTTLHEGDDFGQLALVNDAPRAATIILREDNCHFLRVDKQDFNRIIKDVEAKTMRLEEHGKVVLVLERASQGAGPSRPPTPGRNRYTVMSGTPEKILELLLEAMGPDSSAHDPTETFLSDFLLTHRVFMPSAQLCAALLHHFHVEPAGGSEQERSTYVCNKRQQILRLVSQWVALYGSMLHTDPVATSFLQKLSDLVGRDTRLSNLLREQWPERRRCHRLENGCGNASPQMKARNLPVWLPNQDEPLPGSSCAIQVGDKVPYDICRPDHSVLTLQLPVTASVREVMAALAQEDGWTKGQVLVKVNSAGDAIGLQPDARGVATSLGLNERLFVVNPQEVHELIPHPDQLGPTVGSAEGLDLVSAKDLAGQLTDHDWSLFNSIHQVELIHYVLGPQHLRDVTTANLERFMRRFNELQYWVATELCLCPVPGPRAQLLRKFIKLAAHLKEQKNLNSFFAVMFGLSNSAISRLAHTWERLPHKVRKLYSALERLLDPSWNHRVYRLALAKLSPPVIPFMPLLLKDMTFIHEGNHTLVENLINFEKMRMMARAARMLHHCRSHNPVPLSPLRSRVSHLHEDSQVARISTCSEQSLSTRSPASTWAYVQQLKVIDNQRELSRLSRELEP
# Sequence of Dual specificity protein kinase CLK4 (Homo sapiens) (Q9HAZ1 whole entry, looked up): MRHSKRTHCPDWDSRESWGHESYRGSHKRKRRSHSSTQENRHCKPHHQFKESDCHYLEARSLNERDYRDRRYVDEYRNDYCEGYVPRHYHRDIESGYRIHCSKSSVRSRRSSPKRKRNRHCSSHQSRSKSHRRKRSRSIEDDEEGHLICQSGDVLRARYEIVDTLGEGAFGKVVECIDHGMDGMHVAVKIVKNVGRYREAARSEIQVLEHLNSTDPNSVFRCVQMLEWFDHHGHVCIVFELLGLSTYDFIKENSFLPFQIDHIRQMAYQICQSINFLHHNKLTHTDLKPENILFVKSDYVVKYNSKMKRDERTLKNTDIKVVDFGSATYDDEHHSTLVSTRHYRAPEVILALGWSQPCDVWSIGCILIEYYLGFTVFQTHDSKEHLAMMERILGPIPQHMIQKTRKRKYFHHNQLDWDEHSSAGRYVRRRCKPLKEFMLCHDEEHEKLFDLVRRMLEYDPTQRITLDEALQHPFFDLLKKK
# Sequence of Glucocorticoid receptor (Homo sapiens) (P04150 whole entry, looked up, the tested form may be a part): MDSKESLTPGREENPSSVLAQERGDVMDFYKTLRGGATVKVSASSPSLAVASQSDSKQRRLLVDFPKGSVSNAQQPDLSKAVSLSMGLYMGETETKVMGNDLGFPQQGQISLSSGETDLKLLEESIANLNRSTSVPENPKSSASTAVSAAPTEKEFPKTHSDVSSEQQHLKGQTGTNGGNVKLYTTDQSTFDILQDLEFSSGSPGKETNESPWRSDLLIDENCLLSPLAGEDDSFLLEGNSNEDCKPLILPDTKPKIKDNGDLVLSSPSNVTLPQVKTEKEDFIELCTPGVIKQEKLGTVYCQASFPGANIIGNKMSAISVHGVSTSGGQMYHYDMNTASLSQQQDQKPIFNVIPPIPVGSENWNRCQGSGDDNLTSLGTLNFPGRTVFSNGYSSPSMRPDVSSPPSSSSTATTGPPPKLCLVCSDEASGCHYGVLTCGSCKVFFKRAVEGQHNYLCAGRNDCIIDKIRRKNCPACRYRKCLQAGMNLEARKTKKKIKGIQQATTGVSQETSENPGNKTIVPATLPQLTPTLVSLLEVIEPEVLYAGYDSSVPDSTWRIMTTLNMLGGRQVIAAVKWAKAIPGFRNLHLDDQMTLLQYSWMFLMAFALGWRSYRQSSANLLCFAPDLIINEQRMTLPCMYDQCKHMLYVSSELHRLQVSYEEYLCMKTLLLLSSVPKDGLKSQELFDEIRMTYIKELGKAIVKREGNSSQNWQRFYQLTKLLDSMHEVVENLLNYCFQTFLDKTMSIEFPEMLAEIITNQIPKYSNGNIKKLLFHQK
# Sequence of Cytochrome P450 3A4 (Homo sapiens) (P08684 whole entry, looked up): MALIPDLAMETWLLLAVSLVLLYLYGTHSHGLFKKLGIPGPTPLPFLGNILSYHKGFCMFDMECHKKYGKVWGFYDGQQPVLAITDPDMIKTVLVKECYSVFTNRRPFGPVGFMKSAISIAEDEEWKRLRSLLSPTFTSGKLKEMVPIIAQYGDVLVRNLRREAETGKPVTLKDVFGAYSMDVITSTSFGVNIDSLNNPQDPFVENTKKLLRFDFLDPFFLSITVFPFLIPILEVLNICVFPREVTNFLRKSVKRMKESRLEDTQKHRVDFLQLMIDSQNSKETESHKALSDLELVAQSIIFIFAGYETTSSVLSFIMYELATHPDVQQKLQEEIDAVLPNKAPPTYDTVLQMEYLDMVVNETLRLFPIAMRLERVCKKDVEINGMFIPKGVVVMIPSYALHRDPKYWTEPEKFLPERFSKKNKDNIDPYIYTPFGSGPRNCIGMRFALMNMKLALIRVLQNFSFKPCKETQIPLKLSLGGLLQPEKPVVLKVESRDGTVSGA
# Sequence of Phenylethanolamine N-methyltransferase (Homo sapiens) (P11086 whole entry, looked up): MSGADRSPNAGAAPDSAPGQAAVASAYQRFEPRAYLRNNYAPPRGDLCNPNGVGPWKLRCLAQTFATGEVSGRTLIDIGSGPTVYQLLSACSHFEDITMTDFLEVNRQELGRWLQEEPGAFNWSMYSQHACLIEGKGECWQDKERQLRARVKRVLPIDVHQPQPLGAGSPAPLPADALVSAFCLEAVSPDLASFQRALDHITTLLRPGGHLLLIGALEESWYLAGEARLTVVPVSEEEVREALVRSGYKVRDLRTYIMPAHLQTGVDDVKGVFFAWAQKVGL
# Sequence of Cytochrome P450 1A2 (Homo sapiens) (P05177 whole entry, looked up): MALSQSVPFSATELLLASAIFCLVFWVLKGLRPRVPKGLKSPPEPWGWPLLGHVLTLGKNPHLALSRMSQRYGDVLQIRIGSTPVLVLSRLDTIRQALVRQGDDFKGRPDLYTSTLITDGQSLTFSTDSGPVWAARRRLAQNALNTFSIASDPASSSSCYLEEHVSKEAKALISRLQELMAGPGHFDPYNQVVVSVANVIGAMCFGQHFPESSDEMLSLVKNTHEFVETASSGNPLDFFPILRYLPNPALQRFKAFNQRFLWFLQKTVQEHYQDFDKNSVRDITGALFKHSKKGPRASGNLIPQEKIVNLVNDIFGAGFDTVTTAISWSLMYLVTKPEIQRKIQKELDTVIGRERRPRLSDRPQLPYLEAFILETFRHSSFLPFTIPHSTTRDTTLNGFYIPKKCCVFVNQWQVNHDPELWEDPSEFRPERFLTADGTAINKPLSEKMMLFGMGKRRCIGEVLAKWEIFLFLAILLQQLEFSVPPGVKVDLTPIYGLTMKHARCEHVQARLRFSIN
smiles,measurement,setting,value
CN(Cc1ccco1)c1ncnc2ccc(-c3ccoc3)cc12,Potency,[1],> 11.4 µM (inactive)
same,"activity change, negative = inhibition",[2],-16.7% (inactive)
same,Potency,[3],2.51 µM (active)
same,"activity change, negative = inhibition",[4],-26.3% (inactive)
same,Potency,[5],> 46 µM (inactive)
same,Potency,[6],> 46 µM (inactive)
same,outcome,[7],inactive
same,Potency,[8],inactive
same,Potency,[9],0.112 µM (active)
same,Potency,[10],0.112 µM (active)
same,Potency,[11],0.0501 µM (active)
same,Potency,[12],inactive
same,Potency,[13],inactive
same,Potency,[14],inactive
same,Potency,[15],inactive
same,outcome,[16],inactive
same,outcome,[17],inactive
same,Potency,[18],inactive
CN(Cc1cccs1)c1ncnc2ccc(-c3ccc4c(c3)OCO4)cc12,Potency,[13],inactive
same,Potency,[19],20.6 µM (active)
same,Potency,[20],20.6 µM (active)
same,activity,[21],-85.9%
same,Potency,[22],12.1 µM (active)
same,activity,[23],-70.6%
same,activity,[24],-84.2%
same,Potency,[25],inactive
CC(C)(C)n1nc(Cc2cccc([N+](=O)[O-])c2)c2c(N)ncnc21,Potency,[13],inactive
same,Potency,[25],inactive
CCC(=O)NC(c1ccco1)c1cc(Cl)c2ccccc2c1O (configuration not stated),Potency,[13],inactive
same,outcome,[16],inactive
same,outcome,[17],inactive
same,Potency,[18],53.6 µM (active)
same,outcome,[26],inactive
same,outcome,[27],inactive
Cc1ccc(NS(=O)(=O)c2ccc3c(c2)CCC(=O)N3)cc1C,Potency,[13],inactive
same,Potency,[25],inactive
Cc1ccc(NS(=O)(=O)c2cc3c(cc2Cl)CCC(=O)N3)cc1Cl,Potency,[13],inactive
same,Potency,[25],inactive
O=C(CCc1ccccc1)Nc1ccc(S(=O)(=O)Nc2nccs2)cc1,outcome,[28],inactive
same,Potency,[29],inactive
same,Potency,[30],inactive
same,Potency,[13],inactive
same,Potency,[15],inactive
same,outcome,[16],inactive
same,activation,[17],9.99% [at 17.1 µM] (inactive)
same,"activity change, negative = inhibition",[18],1.51% [at 12.7 µM] (inactive)
same,activation,[27],9.8% [at 30.8 µM] (inactive)
